Test results from PubChem BioAssay (Tox21).
Inconclusive results are not listed. Values without a mark were called inactive. The call rests on the fitted dose curve; in most records, active means well fitted cell-killing curve with a large enough effect in the repeat runs; inconclusive means weak or mixed curves, or effect the other way; inactive means flat fitted curve, though single readings scatter.

Experiment: qHTS RealTime-Glo MT Cell Viability Assay in HEK293 cells - 0 hour (AID 1224880); further: top concentration of the series differs between compounds; nearly all actives have a fitted effect of over 45% in size
Settings: RealTime-Glo luminescence; series mostly up to 76.8 µM; activity change, negative = cytotoxicity: at the top concentration
Excerpt: U.S. Tox21 Program National Center for Advancing Translational Sciences [NCATS] NIH Chemical Genomics Center [NCGC] U.S. Environmental Protection Agency [EPA] National Institutes of Environmental Health Sciences [NIEHS] National Toxicology Program [NTP] U.S. Food and Drug Administration [FDA] Tox21 Assay Overview: Measure of cell viability is critical in the cell-base assay. Analysis of cell viability is necessary for the characterization of cell responses to cytotoxic drugs and environmental stress. A RealTime-Glo MT Cell Viability Assay to monitor cell viability in real time of continues cell culture during 40 hours of compound treatment was used to screen Tox21 10K library compounds in Hek293 cells. The RealTime-Glo MT Cell Viability Assay is a nonlytic, homogeneous, bioluminescent method to measure cell viability in real time using a simple, plate-based method. The assay involves adding NanoLuc luciferase and a cell-permeant prosubstrate to cells in culture. Viable cells reduce the proprietary prosubstrate to generate a substrate for NanoLuc luciferase. This substrate diffuses from cells into the surrounding culture medium, where it is rapidly used by the NanoLuc Enzyme to produce a luminescent signal. The signal correlates with the number of viable cells, making the assay well suited for cytotoxicity studies.
Tox21 Assay Protocol Summary: The mixture of Hek293 cell suspension and reagents were dispensed at 600cells/6 ul/well in 1536-well tissue culture treated black solid bottom plates using a Multidrop dispenser. After the assay plates were incubated at a 37 C/5% CO2 incubator for 5 hours, 23 nL of compounds dissolved in DMSO, positive and negative controls was transferred to the assay plate by a pintool work station. The plates were incubated at 37 C for 40 hours. The luminescence intensity were measured at 0h, 8h, 16h, 24h, 32h and 40h time points using ViewLux plate reader during compound treatment.
On the % scale 0 is the no-effect control and ±100 the full control effect.

Question: For `CCCC=O`, which “activity change, negative = cytotoxicity” value is on record?
Answer: 1.21%

Question: For `Cc1onc(-c2ccccc2)c1-c1ccc(S(N)(=O)=O)cc1`, which “activity change, negative = cytotoxicity” value is on record?
Answer: 5.06% [at 35.3 µM]

Question: Which “activity change, negative = cytotoxicity” value does the source give for `CCCc1ccc(N)cc1` here?
Answer: 2.69%

Question: Which “activity change, negative = cytotoxicity” value does the source give for `CSc1ccc(C=O)cc1` here?
Answer: 0.735%

Question: Which “activity change, negative = cytotoxicity” value does the source give for `OC1OC[C@@H](O)[C@H](O)[C@H]1O` (stereo not given in full) here?
Answer: 5.34%

Question: With `Fc1ccccc1-c1ccccc1` as the compound, how does the “activity change, negative = cytotoxicity” value read?
Answer: 1.15%

Question: For `CC(=O)OC(C)(C)C`, which “activity change, negative = cytotoxicity” value is on record?
Answer: 9.34%

Question: For `COc1nc(C)nc(N)n1`, which “activity change, negative = cytotoxicity” value is on record?
Answer: -1.33%

Question: For `CC(=O)O[C@H](CC(=O)[O-])C[N+](C)(C)C`, which “activity change, negative = cytotoxicity” value is on record?
Answer: 7.51%

Question: For `CCCCC=O`, which “activity change, negative = cytotoxicity” value is on record?
Answer: 5.42%

Question: Which “activity change, negative = cytotoxicity” value does the source give for `OC/C=C/c1ccccc1` here?
Answer: 14%

Question: Which “activity change, negative = cytotoxicity” value does the source give for `CCC(=O)/C=C/c1ccc(OC)cc1` here?
Answer: -10.1%

Question: With `Nc1cc(C(Cl)=C(Cl)Cl)c(S(N)(=O)=O)cc1S(N)(=O)=O` as the compound, how does the “activity change, negative = cytotoxicity” value read?
Answer: -2.6% [at 35.3 µM]

Question: For `CCOC(=O)Nc1ccc2c(c1)N(C(=O)CCN1CCOCC1)c1ccccc1S2`, which “activity change, negative = cytotoxicity” value is on record?
Answer: -7.44% [at 35.3 µM]

Question: For `CCC(C)OC(=O)N1CCCCC1CCO` (stereo not given), which “activity change, negative = cytotoxicity” value is on record?
Answer: 1.58%

Question: With `CC(=O)CCc1ccc(O)cc1` as the compound, how does the “activity change, negative = cytotoxicity” value read?
Answer: 1.15%

Question: With `NC(=O)Nc1nc2ccccc2[nH]1` as the compound, how does the “activity change, negative = cytotoxicity” value read?
Answer: 13.6%

Question: With `CC/C=C\CCCCO` as the compound, how does the “activity change, negative = cytotoxicity” value read?
Answer: 6.79%

Question: For `Cc1nccn1CC1CCc2c(c3ccccc3n2C)C1=O` (stereo not given), which “activity change, negative = cytotoxicity” value is on record?
Answer: -3.44% [at 35.3 µM]

Question: Which “activity change, negative = cytotoxicity” value does the source give for `CC(CCO)CCCC(C)(C)O` (stereo not given) here?
Answer: 1.04%

Question: With `CCC(=O)Nc1cccc(N)c1` as the compound, how does the “activity change, negative = cytotoxicity” value read?
Answer: 12.9%

Question: Which “activity change, negative = cytotoxicity” value does the source give for `COc1cc(C)cc(O)c1` here?
Answer: 4.87%

Question: Which “activity change, negative = cytotoxicity” value does the source give for `C=CC(=O)OCCCCCC` here?
Answer: -11.4%

Question: With `C1C2OC2C2C1C1CC2C2OC12` (stereo not given) as the compound, how does the “activity change, negative = cytotoxicity” value read?
Answer: 22.2%

Question: Which activity change, negative = cytotoxicity does the source give for `Cn1ccc2cc3c(cc21)CCN3C(=O)Nc1cccnc1` here?
Answer: -0.254% [at 15.8 µM]

Question: Which “activity change, negative = cytotoxicity” value does the source give for `CC(C)CCCC(C)CCCC(C)CCCCC(C)CCCC(C)CCCC(C)C` (stereo not given) here?
Answer: 6.59% [at 35.3 µM]

Question: Which “activity change, negative = cytotoxicity” value does the source give for `CC1CCN(CCCC(=O)c2ccc(F)cc2)CC1` here?
Answer: 0.528% [at 35.3 µM]

Question: Which “activity change, negative = cytotoxicity” value does the source give for `O=C(O)C1CCC1` here?
Answer: 11.9% [at 35.3 µM]

Question: Which “activity change, negative = cytotoxicity” value does the source give for `O=C(O)/C=C/c1ccc(/C=C/C(=O)O)cc1` here?
Answer: 3.1% [at 35.3 µM]

Question: With `CC(C)[N+](C)(C)CC(O)COc1cccc2ccccc12` (stereo not given) as the compound, how does the “activity change, negative = cytotoxicity” value read?
Answer: -1.53% [at 35.3 µM]

Question: Which “activity change, negative = cytotoxicity” value does the source give for `NCCN1CCNC1=O` here?
Answer: 9.76%

Question: Which “activity change, negative = cytotoxicity” value does the source give for `CC1=CC(C)C(C=O)C(C)C1` (stereo not given) here?
Answer: -3.66%

Question: With `CN1[C@@H]2CC[C@H]1CC(NC(=O)n1c(=O)[nH]c3ccccc31)C2` (stereo not given in full) as the compound, how does the “activity change, negative = cytotoxicity” value read?
Answer: 2.73% [at 35.3 µM]

Question: For `CO[Si](OC)(OC)OC`, which “activity change, negative = cytotoxicity” value is on record?
Answer: 20.3%

Question: For `C(=C(c1ccccc1)c1ccccc1)c1ccccc1`, which “activity change, negative = cytotoxicity” value is on record?
Answer: 22.7%

Question: Which “activity change, negative = cytotoxicity” value does the source give for `O=C1C(CCS(=O)c2ccccc2)C(=O)N(c2ccccc2)N1c1ccccc1` (stereo not given) here?
Answer: -5.91% [at 35.3 µM]

Question: For `OCCCCCCO`, which “activity change, negative = cytotoxicity” value is on record?
Answer: 0.908%

Question: For `COC(=O)CCCC(=O)O`, which “activity change, negative = cytotoxicity” value is on record?
Answer: 10.3%

Question: For `CC(=O)NC(Cc1ccccc1)C(=O)O` (stereo not given), which “activity change, negative = cytotoxicity” value is on record?
Answer: -4.52% [at 35.3 µM]

Question: Which “activity change, negative = cytotoxicity” value does the source give for `CCCC(=O)O[C@]1(C(=O)CCl)[C@@H](C)C[C@H]2[C@@H]3CCC4=CC(=O)C=C[C@]4(C)[C@@]3(F)C(=O)C[C@@]21C` here?
Answer: -7.48% [at 35.3 µM]
